From PubChem BioAssay (NCATS) come the findings set out here.

SMILES strings stand for the structures. Inconclusive results are not listed. Values without a mark were called inactive. Active and inactive are the calls of the source. The call rests on the fitted dose curve; in most records, active means well fitted inhibition curve with a large enough effect; inconclusive means small, poorly fitted or top-dose-only effect; inactive means no such curve, though single readings can be large or run the other way.
Further: nearly all actives have a fitted effect of over 35% in size.
Potency means the concentration at half of the fitted maximal effect.

The first experiment can be described thus: BET inhibitor-based combinations targeting novel dependencies in MECOM-rearranged (r) AML: SET-2 cell line (AID 2202231).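 On viability: plate controls were DMSO treated cells for no effect and wells without cells for full effect.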 As to conditions: SET-2 AML cells viability, CellTiter-Glo luminescence, 48 h; viability: active compounds read low, concentration not given here. Put shortly: (§1)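 Cells were plated at 500 per well and exposed to an 11-point dose series of each drug for 48 hr. Viability was measured by CellTiter-Glo luminescence, normalized to DMSO and empty-well controls, and summarized as AUC and per-cell-line Z-AUC.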
On the technique in general: Cellular ATP, detected with luciferase, serves as a proxy for viable cell number.
For orientation: viability means a read-out of living cells in per cent, often relative to untreated cells. Turning to `CN(C)CCOC(c1ccccc1)c1ccccc1`, the viability was 105%.
With `O=C1c2c(O)ccc(O)c2C(=O)c2c(NCCNCCO)ccc(NCCNCCO)c21`, the Potency is 0.742 µM (active).
For the compound `NCCCC(N)(C(=O)O)C(F)F` (stereo not given), the viability was 102%.
Same read-out and setting: the value for `O=c1c(-c2ccc(O)cc2)coc2cc(O[C@@H]3O[C@H](CO)[C@@H](O)[C@H](O)[C@H]3O)ccc12` was 119%.
For the compound `COc1cc2c(c(OC)c1OC)-c1ccc(OC)c(=O)cc1[C@@H](NC(C)=O)CC2`, the Potency was 0.0661 µM (active).
`N[C@@H](Cc1ccc(O)c(O)c1)C(=O)O`: the viability is 105%.

A short description of another experiment: BET inhibitor-based combinations targeting novel dependencies in MECOM-rearranged (r) AML: OCI-AML3 cell line (AID 2202232). As to conditions: CellTiter-Glo luminescence, 48 h; Potency: OCI-AML3 viability; series mostly up to 46 µM. Put shortly:
as §1
As to `O=C1c2c(O)ccc(O)c2C(=O)c2c(NCCNCCO)ccc(NCCNCCO)c21`, the Potency is 0.209 µM (active).
Consider `NCCCC(N)(C(=O)O)C(F)F` (stereo not given), for which the Potency entry was “inactive”.
For `N[C@@H](Cc1ccc(O)c(O)c1)C(=O)O`, the Potency entry is “inactive”.
On the same count and under the same terms, the value for `CC(=O)[C@]1(O)Cc2c(O)c3c(c(O)c2[C@@H](O[C@H]2C[C@H](N)[C@H](O)[C@H](C)O2)C1)C(=O)c1ccccc1C3=O` was 0.186 µM (active).
